Bioassay records as filed in PubChem.
Hits are enriched below; roughly 0.5% of the tested compounds scored in any of these assays.
Tat transport – blocks Tat-dependent protein export in E. coli | E. coli MC4100 TorA-mCherry Tat export, fluorescence | inhibition, % at 10 µM | 340,000 compounds, 0.036% hits | AID 488895;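 active = mean replicate inhibition at least 50% and at least half of replicates individually reaching 50%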;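 note: exported cargo escapes ClpAP degradation while cytoplasmic cargo is degraded and loses fluorescence; 0% = median of neutral control wells and 100% = median of NaSCN control wells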
phage Ecoli inh – E. coli growth loss with phage present. AID 651602. inhibition, % at 11.9 µM. growth absorbance. 360,000 compounds, 0.26% hits; in the data active = inhibition above about 11%
AddAB inh – less growth of phage-infected E. coli with AddAB; 330,000 compounds, 0.29% hits; inhibition, % at 11.9 µM; E. coli expressing H. pylori AddAB, absorbance growth; in the data active = inhibition above about 12%;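 note: 0% = vehicle wells of infected cells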
E coli growth-1 – counter-screen for AddAB inhibitors: E. coli growth inhibition; AID 449728; E. coli V3065 growth, OD600 absorbance, 18 h; inhibition, % at 11.9 µM; 330,000 compounds, 0.27% hits;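 active = inhibition above the campaign's mean inhibition across all tested compounds plus 3 SD, cut at about 9.9% in these data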;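 note: uninfected addAB+ strain grown without phage in ampicillin broth; 0% = DMSO wells and 100% = ciprofloxacin 0.95 µg/ml wells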
E coli growth-2 – blocks Escherichia coli growth. OD600, 23 h; stronger effect = lower value. OD600 absorbance (test concentration not listed). 330,000 compounds, 0.21% hits;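 active = OD600 absorbance below the run mean of sample wells minus 3.6 SD, in any replicate, cut at about 0.56 in these data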
RecBCD conf – growth loss of phage-infected V66 E. coli, RecBCD confirmation screen; shares compounds with phage Ecoli inh; E. coli V66 + T4 2- phage, growth OD; inhibition, % at 11.9 µM; 890 compounds, 45% hits;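 active = mean inhibition over triplicates exceeding the hit threshold derived in the original primary screen, cut at about 11% in these data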
Ecoli viability – counter-screen for RecBCD inhibitors: inhibitors of bacterial viability | shares compounds with phage Ecoli inh | E. coli viability, absorbance (OD) growth | inhibition, % at 11.9 µM | 890 compounds, 29% hits | AID 651983; in the data active = inhibition above about 20%;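 note: E. coli strain V66 grown with compound alone and no phage infection; 0% = bacteria with DMSO vehicle only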
AddAB phage OD – growth loss of phage-infected AddAB E. coli, RecBCD counter-screen; E. coli expressing H. pylori AddAB + T4 phage, OD growth; gene 2 mutant T4, recBCD-deleted host; inhibition, % at 11.9 µM; shares compounds with phage Ecoli inh; AID 651984; 890 compounds, 45% hits;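 active = mean inhibition above the solvent-only control wells' mean plus 3 SD, cut at about 22% in these data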;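 note: higher means less bacterial growth from phage killing when AddAB is blocked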
* marks the source's active call; other numbers are inactive results; ! = not confirmed by another sample.

Results for COc1ccc(/C=N/N2CCOCC2)cc1O ?
Tat transport: 2; phage Ecoli inh: 1; AddAB inh: 0; E coli growth-1: -2

How did CC(=O)NCc1ccc(C(=O)CCl)s1 do in these assays?
Tat transport: -26; phage Ecoli inh: 4; AddAB inh: 3; E coli growth-1: -3; E coli growth-2: 0.49*

Results for O=C(O)c1ccc(S(=O)(=O)/N=C2\C=C(Nc3ccccc3F)C(=O)c3ccccc32)cc1 ?
Tat transport: -13; phage Ecoli inh: 13*; AddAB inh: 9; E coli growth-1: 2; E coli growth-2: 0.62; RecBCD conf: 5; Ecoli viability: 6; AddAB phage OD: 12

Results for O=C(NNC(=O)c1cc(-c2cccnc2)nc2ccccc12)Nc1ccc(Cl)cc1 ?
Tat transport: -2; phage Ecoli inh: 13*; AddAB inh: 8; E coli growth-1: 6; E coli growth-2: 0.52*; RecBCD conf: 9; Ecoli viability: 9; AddAB phage OD: 2

How did Nc1nc(=O)n(C2CC(O)C(CO)O2)cc1F (configuration not stated) do in these assays?
Tat transport: inconclusive; phage Ecoli inh: 87*; RecBCD conf: 78*; Ecoli viability: 77*; AddAB phage OD: 90*

How did O=C(N/N=C\c1ccc([N+](=O)[O-])o1)c1cncc(Br)c1 do in these assays?
Tat transport: -19; phage Ecoli inh: 3; AddAB inh: 9; E coli growth-1: 5

What do the screens show for `O=C(COc1ccccc1C=C1SC(=O)NC1=O)Nc1ccccc1`?
E coli growth-2: 0.69

What do the screens show for `O=C(N/N=C/c1cc(Cl)ccc1O)C(=O)Nc1ccccc1OC(F)(F)C(F)F`?
Tat transport: -12; phage Ecoli inh: 16*; AddAB inh: 12; E coli growth-1: 12*; RecBCD conf: 4; Ecoli viability: 7; AddAB phage OD: 10

How did Cn1nc(C(=O)NCC(=O)Nc2ccc(F)c(F)c2)ccc1=O do in these assays?
phage Ecoli inh: 11*; RecBCD conf: 0; Ecoli viability: -1; AddAB phage OD: -3

Results for Cc1cc(=O)[nH]c(NN=Cc2ccccn2)n1 ?
E coli growth-2: 0.53

How did COc1ccc(S(=O)(=O)N(Cc2ccc(OC)c(OC)c2)Cc2ccco2)cc1 do in these assays?
Tat transport: -1; phage Ecoli inh: 3; AddAB inh: 2; E coli growth-1: 1; E coli growth-2: 0.77

Results for Oc1ccc(C=NNC(=S)Nc2cccnc2)cc1 ?
E coli growth-2: 0.67

How did O=C(NNC(=O)c1cc2ccccc2cc1O)Nc1ccccc1F do in these assays?
Tat transport: -5; phage Ecoli inh: 11*; AddAB inh: 12; E coli growth-1: 9.9*; E coli growth-2: 0.68; RecBCD conf: 6; Ecoli viability: 7; AddAB phage OD: 10

Results for COc1cc2cccc(OC)c(=O)c2c(O)c1OC ?
Tat transport: -1; phage Ecoli inh: 6; AddAB inh: 0; E coli growth-1: -1; E coli growth-2: 0.74

How did Cc1ccc(C(O)(C(=O)NNc2ccc3ccccc3n2)c2ccc(C)cc2)cc1 do in these assays?
Tat transport: -2; phage Ecoli inh: 13*!; AddAB inh: 10; E coli growth-1: 11*!; E coli growth-2: 0.69; RecBCD conf: 4; Ecoli viability: 8; AddAB phage OD: 4

What do the screens show for `CCCC(=O)NC(c1ccco1)c1cc([N+](=O)[O-])c2cccnc2c1O` (configuration not stated)?
Tat transport: -11; phage Ecoli inh: 4; AddAB inh: 3; E coli growth-1: -3; E coli growth-2: 0.62

How did Cc1cc(C)nc(NS(=O)(=O)c2ccc(N=NN(C)C)cc2)n1 do in these assays?
Tat transport: -12; phage Ecoli inh: 1; AddAB inh: 3; E coli growth-1: 0; E coli growth-2: 0.68
